Reference: PubChem BioAssay AID1626 (SRMLSC, 2009)
The whole screen tested about 220,000 compounds, of which about 2,000 (0.91%) were called active. About 2% were inconclusive and are not listed. Cut-off read from the data, not from the text of the source: inconclusive = inhibition above about 80% without an active follow-up result; inactive = below that; test concentration not stated here. Not all results are given here. Measured potencies and affinities stand elsewhere.

test: M. tuberculosis H37Rv growth inhibitors, H37Rv strain (AID 1626); conditions: hits give high values, concentration not given here;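 note: bacteria incubated seven days before Alamar blue readout; 0% = bacteria only wells and 100% = bacteria with antibiotic wells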

SMILES	inhibition
CN(C)CCCCCCCCCCC(=O)/C=N/O	7.54% (inactive)
CCn1ncc(CN2CCN(Cc3ccc(OC)c(C)c3C)C(CCO)C2)c1C (stereo unspecified)	3.6% (inactive)
N[C@@H](Cc1c[nH]c2ccccc12)c1nnc(SCc2ccccc2)o1	-10.5% (inactive)
CCOC(=O)COc1ccc2c3c(c(=O)oc2c1C)CCC3	76.7% (inactive)
Cc1cc2oc(=O)c3c(c2cc1OCc1nn[nH]n1)CCCC3	-6.49% (inactive)
COCCCn1c(SCC(=O)OC2CCCCC2)nnc1-c1ccco1	-15.4% (inactive)
Cc1ccccc1SCc1noc(C(=O)NCC2CCCO2)c1C(=O)O (stereo unspecified)	-6.27% (inactive)
COc1ccc(-n2c(O)c(C(C)=NCCCn3ccnc3)c(=O)[nH]c2=O)cc1	-3.9% (inactive)
O=C(Nc1ccc(NC(=S)NC(=O)c2cccs2)cc1)c1ccco1	-2.57% (inactive)
O=C(OCC(=O)N(C1CCCCC1)C1CCCCC1)c1ccco1	-7.12% (inactive)
CCc1[nH]nc2c1C1(CCOC1C)C(C#N)=C(N)O2 (stereo unspecified)	-2.61% (inactive)
Cn1c(=O)[nH]c(=O)c2c1nc([N+](=O)[O-])n2Cc1ccccc1	72.1% (inactive)
CCCn1c(Sc2nc3c(c(=O)[nH]c(=O)n3C)n2CCC)nc2c1c(=O)[nH]c(=O)n2C	3.31% (inactive)
CC(C(=O)c1ccccc1)N1C(=O)c2ccccc2C1=O (stereo unspecified)	-3.22% (inactive)
N#Cc1cccnc1N1CCC(C(N)=O)CC1	-8.98% (inactive)
O=C(N/N=C/c1ccc2c(c1)OCO2)C(=O)Nc1ccc2ccccc2c1	1.96% (inactive)
O=c1c2ccccc2nc(-c2ccc(Cl)cc2Cl)n1O	1.38% (inactive)
CSc1ccccc1NC(=O)c1ccc(C)o1	-1.2% (inactive)
COc1ccc2c(c1)Sc1ccccc1N2CCN(C)C	2.43% (inactive)
CN(C)CCCN1c2ccccc2Sc2ccccc21	-4.11% (inactive)
O=c1[nH]c2cccnc2c2ccsc12	-1.93% (inactive)
Cc1ccc(/C=N/N2CCN(c3ccncc3S(=O)(=O)N3CCCCC3)CC2)cc1	7.81% (inactive)
Cc1cc2c(s1)CCCCC(=O)N2	-2.34% (inactive)
O=C1CCCc2sc3c(c2N1)CCCCC3	-8.7% (inactive)

SMILES	inhibition
Cc1cc(C(=O)NC(Cc2ccccc2)C(=O)O)c(C)o1 (stereo unspecified)	1.76% (inactive)
O=C(CNC(=S)N(CCCN1CCOCC1)Cc1cccs1)NCCN1CCOCC1	5.22% (inactive)
NC(=O)CN1C(=O)C2C3c4ccccc4C(c4ccccc43)C2C1=O (stereo unspecified)	2.42% (inactive)
CCNc1nc(NCC)nc(N/N=C/c2cc(OC)c(OC)c(OC)c2)n1	-2.94% (inactive)
Cc1[nH]n(-c2ccccc2)c(=O)c1-c1ccccc1	-7.21% (inactive)
Cc1cc(-c2c(C)[nH]n(-c3ccc(Cl)cc3)c2=O)n[nH]1	65.3% (inactive)
CCOC(=O)C1=C(O)/C(=C/c2ccc(OCC(=O)O)c(OC)c2)SC1=Nc1ccc(OC)cc1	17.4% (inactive)
CC(C)(C)Nc1nc(N2CCCC2)nc(N2CCCC2)n1	14.2% (inactive)
CCNc1nc(N2CCCC2)nc(N2CCCC2)n1	1.64% (inactive)
COc1ccc(N2CCN(c3nc(Nc4ccc(C)c(F)c4)nc(N4CCCC4)n3)CC2)cc1	1.07% (inactive)
CCOc1ccc(Nc2nc(N3CCCC3)nc(N3CCN(c4ccc(OC)cc4)CC3)n2)cc1	-4.38% (inactive)
O=C(NC(=S)NCCSc1ccccc1)c1cccnc1	4.56% (inactive)
COc1ccc(S(=O)(=O)NC2CCCCC2)cc1-n1cnnn1	-10.3% (inactive)
Fc1cccc(Cl)c1/C=N/Nc1ccccn1	3.42% (inactive)
O=c1[nH]c(=O)n(Cc2ccccc2Cl)c(O)c1C=Nc1ccc(F)cc1	3.81% (inactive)
Cn1c(O)c(/C=C2/C=CC=N2)c(=O)[nH]c1=O	1.64% (inactive)
C=CCn1c(O)c(/C=C2/C=CC=N2)c(=O)[nH]c1=O	49% (inactive)
COc1ccc(Cn2c(O)c(/C=N/NC(=O)c3ccccc3)c(=O)[nH]c2=O)cc1	-2.76% (inactive)
O=C(NC1CCCCC1)N1CCCc2ccccc21	-7.82% (inactive)
Cc1ccc(CC2C(=O)N(CC(=O)O)C(=O)C2C)cc1 (stereo unspecified)	-14.9% (inactive)
O=C(Nc1ccccn1)C(=O)Nc1ccccn1	-5% (inactive)
CCCCNC(=O)Nc1ccccn1	-6.21% (inactive)
CC(O)Cc1cn([C@@H](CCCCNC(=O)OC(C)(C)C)C(=O)N2CCN(C(=O)OC(C)(C)C)CC2)nn1 (stereo partly specified)	-10.7% (inactive)
CO/C=C/C#CC1(O)CCN(C)CC1	-1.81% (inactive)

SMILES	inhibition
O=C(NCC1CCCO1)c1cc(C(=O)c2ccc(Cl)cc2Cl)c[nH]1 (stereo unspecified)	2.36% (inactive)
COCCCNC(=S)Nc1ccc(C)cc1	-3.56% (inactive)
COc1ccc(C(CCN2CCCC(C)C2)c2c(OC)cc(OC)c3c(C)cc(=O)oc23)cc1 (stereo unspecified)	1.05% (inactive)
CCCCCc1cc(=O)oc2c(C(CCN3CCN(c4ccccc4)CC3)c3ccc4c(c3)OCO4)c(OC)cc(OC)c12 (stereo unspecified)	22.5% (inactive)
COc1ccc(C(CCN2CCCC(C)C2)c2c(OC)cc(OC)c3c2OC(=O)CC3c2cc(OC)c(OC)c(OC)c2)cc1 (stereo unspecified)	-7.36% (inactive)
COc1cc(OC)c2c(C)cc(=O)oc2c1C(CCN1CCOCC1)c1ccc(N(C)C)cc1 (stereo unspecified)	-12.1% (inactive)
CCCCCc1cc(=O)oc2c(C(CCN3CCN(c4ccccc4)CC3)c3ccc(N(C)C)cc3)c(OC)cc(OC)c12 (stereo unspecified)	12.8% (inactive)
COc1cc(OC)c2ccc(=O)oc2c1C(CCN1CCCC1)c1ccc(N(C)C)cc1 (stereo unspecified)	-8.24% (inactive)
COc1ccc(C(CCN2CCOCC2)c2c(OC)cc(OC)c3c(C)cc(=O)oc23)cc1 (stereo unspecified)	-3.23% (inactive)
COc1cc(OC)c2ccc(=O)oc2c1C(CCN1CCCC(C)C1)c1ccc(N(C)C)cc1 (stereo unspecified)	-10.1% (inactive)
N/C(=N/OC(=O)c1ccccc1F)c1nonc1N	1.17% (inactive)
S=C(NCC1CCCO1)N1CCN(Cc2ccccc2Cl)CC1 (stereo unspecified)	-6.51% (inactive)
CCOC(=O)c1cnn(CCOC(=O)c2ccccc2F)c1NC(=O)c1ccccc1F	-4.26% (inactive)
Clc1ccc(-c2c(C3=NCCCN3)nnn2-c2ccc(Cl)cc2)cc1	2.74% (inactive)
Cc1cc(=O)[nH]c(SCc2nc3ccccc3n2Cc2ccccc2)n1	-7.65% (inactive)
Cc1ccc(C(=O)Cn2nnc(-c3cccs3)n2)cc1	-5.53% (inactive)
CCN1CCN(Cc2ccc(NC(=O)c3ccc(C)c(NC(=O)c4cccc5[nH]ccc45)c3)cc2C(F)(F)F)CC1	-5.49% (inactive)
CCN1CCN(Cc2ccc(NC(=O)c3ccc(C)c(NC(=O)c4ccno4)c3)cc2C(F)(F)F)CC1	1.48% (inactive)
CCN1CCN(Cc2ccc(NC(=O)c3ccc(C)c(NC(=O)c4nccn4C)c3)cc2C(F)(F)F)CC1	2% (inactive)
CCN1CCN(Cc2ccc(NC(=O)c3ccc(C)c(NC(=O)N4CCNC4=O)c3)cc2C(F)(F)F)CC1	-4.19% (inactive)
Cc1ccc(S(=O)(=O)N2CCOCC2)cc1NC(=O)CN1CCC(Cc2ccccc2)CC1	9.42% (inactive)
Cc1cc(C(=O)OCC(=O)N2CC(C)CC(C)C2)c(C)o1 (stereo unspecified)	-6.8% (inactive)
CCOC(=O)c1c(C)[nH]c(C)c1C(=O)COC(=O)c1cc2ccccc2cc1O	-1.14% (inactive)
CC1CCN(C(=O)COC(=O)c2cc(Cl)cc(Cl)c2N)CC1	-13.4% (inactive)

SMILES	inhibition
CC1CC(C)CN(C(=O)COC(=O)c2ccc[nH]c2=O)C1 (stereo unspecified)	-10% (inactive)
CC(C)(C)C(=O)COC(=O)c1ccccc1O	10.3% (inactive)
COc1cc2ccccc2cc1C(=O)OCC(=O)N1CCOCC1	-12.6% (inactive)
CC(=O)OCC(=O)c1c[nH]c2ccccc12	-1.25% (inactive)
COc1cccc(C(=O)OCC(=O)c2c[nH]c3ccccc23)c1O	7.28% (inactive)
COc1ccccc1C/C(N)=N/OC(=O)c1ccc(C)c([N+](=O)[O-])c1	3.93% (inactive)
Cc1nnc(SCC(=O)N2CCN(S(=O)(=O)c3ccc(Cl)cc3)CC2)[nH]c1=O	-6.4% (inactive)
COc1ccc(C(=O)CSc2nnc(NC(=O)C3CC(=O)N(c4ccccc4C)C3)s2)cc1 (stereo unspecified)	2.7% (inactive)
O=C(Nc1c(-c2cccs2)nc2ccccn12)c1ccc2ccccc2c1	0.95% (inactive)
CCC(CC)C(=O)Nc1cccc(-c2nc3ccccc3o2)c1	0.04% (inactive)
CCN(CC)C(=O)CC(c1ccccc1)c1ccco1 (stereo unspecified)	-14.2% (inactive)
Cc1cc(C)nc(N(C#N)CCOc2ccc(Cl)cc2)n1	-4.66% (inactive)
Cn1c(=O)c2c(nc(SCCN3CCCCC3)n2Cc2ccccc2)n(C)c1=O	-2.51% (inactive)
CC(C)C(NC(=O)c1ccccc1F)C(=O)Nc1ccc2c(c1)OCO2 (stereo unspecified)	1.73% (inactive)
CN(C)C(=O)/C(=C\c1cccc(Oc2ccccc2)c1)NC(=O)c1ccccc1	4.22% (inactive)
C/C(=N\NC(=O)c1cc(-c2cccnc2)nc2ccccc12)c1ccccc1O	2.39% (inactive)
O=C(COC(=O)c1cc(Br)ccc1Cl)NC1CC1	26.2% (inactive)
O=C(COc1ccc(Cl)cc1)OCC(=O)N1CCCCCC1	7.95% (inactive)
O=C(OCC(=O)N1CCCCC1)c1ccccc1SCC(=O)N1CCCCC1	9.57% (inactive)
Cc1cc(C(=O)OCC(=O)N2CCCC2)c2ccccc2n1	-17.2% (inactive)
CCC1CCCCN1C(=O)CCCOc1ccccc1 (stereo unspecified)	-1.7% (inactive)
O=C(COc1ccc(Cl)cc1)OCC(=O)N1CCCC1	0.56% (inactive)
O=C(OCC(=O)N1CCCC1)c1cc(Br)ccc1Cl	7.39% (inactive)
CCC1CCCCN1C(=O)COC(=O)c1n[nH]c2ccccc12 (stereo unspecified)	-3.06% (inactive)
